# Data as given in the supplement of paper PMC8728848.
# The full list was thinned out, with the strongest signals kept by preference.
# B1: Epa1-NP-mutant-Y228A (Candida glabrata), Q6VBJ0 (protein)
# chain: MILNPALFLNKCVCIYTTLILLLLTNGGYATSSNDISLASKDPTTFPLGCSPDITTPKKGLSMELYSYDFRKKGSYPCWDAAYLDPNYPRTGYKSHRLLAKVDGVTGNINFYYHATKGCTPQLGHLPASYNYPKPLTMTNFTMLLYGYFRPKVTGFHTFTISADDLLFVNFGAGNAFDCCRRDSSADHFGNYQAYAIWGSKTAKDELTVHLDAGVYYPIRLFYNNREADGALSFTFKTESNENTVSDFSEYFFSLDDTEEGCPGLISYDSSCASVKTSKIIGIDYHTETPNENLVPITKTIYHLGIPCTGTTTTPLCGSGFYDPLANKCVTINTSSTSSVTKTTSHTTSKEVSFHSSISSQKTLIPKSIPSPYGPIKSQSIPTEMETSSEISSSEYAFSDVISTPSHSPYTKKHSSLNSSSYTSTVIHSLTSYSISQGIFSTSLSEQNITSKSSTDKFSTATSMSNNITQSSIIISQFSTNNENYTTTSMHTSSDKISTETLNNSISTTTSILFSNSSTILKNNTTIISSDKDTHYHPVNPTIVCSTNKTEIICASITQPSISNSNNHWSSSVLKFNSTTVRSTLPSSAGSNETSINVPFSSSTESNTSTSSTSTSNSKMVRSTLPSSAGSNETSISVPFSSSTESNTSTSSTSTSNSKMVRSTLPSSAGSNETSINVPFSSSTESNTSTSSTSTSNSKTVRSTPFSSAGIIMTSLSQRNNKSASSYASSNSKCYNTADSCRKVHSTPSYLLTSSYTSEGVDYDCSLVSTKLKINDTNCVNNKHTTKSCLKTSVTTTIPTLEIKTARKSSSNTIGLHSYPTSSPNKSISSAPIIGYISSFKTIKTASPSYQTSDLTTITTITSLNNPGSTAVENTHESNDKSRKTSSNDISSKHSVIKETKDAVESSNKSHQTNTLKCSSIIIASSSHNSYESLGGTTLTLTLSKVYSPQNNDTLPFLEISEVNPSRTVLPESSKMMQYLTSTEERNKTARNTIATNIVSISTFHFEGEGNAIRMGYTQLLLMLIGIIVMNIGT
# Assays:
# Experiment in all cases: glycan array binding signal (z-score within array); higher = stronger binding
# Conditions in all cases: glycan notation: IUPAC condensed, linker removed; mutation: Y228A
# [1] = target: Fuc(a1-2)Gal(b1-3)GlcNAc(b1-3)[Gal(b1-4)GlcNAc(b1-6)]Gal(b1-4)Glc
# In short: (§1)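 The binding signal is a Z-score computed within each array. Data were drawn from 3228 arrays in the Consortium for Functional Glycomics database, restricted to those with a known protein sequence. Scores were averaged over arrays of the same protein sequence at different concentrations or buffers, and over linkers, and negative values can be taken as non-binding.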
# [2] = target: Fuc(a1-2)Gal(b1-3)[Fuc(a1-4)]GlcNAc(b1-2)Man(a1-3)[Fuc(a1-2)Gal(b1-3)[Fuc(a1-4)]GlcNAc(b1-2)Man(a1-6)]Man(b1-4)GlcNAc(b1-4)[Fuc(a1-6)]GlcNAc(b1-4)[Fuc(a1-6)]GlcNAc
# In short: as §1
# [3] = target: Fuc(a1-2)Gal(b1-4)GlcNAc(b1-2)Man(a1-3)[Fuc(a1-2)Gal(b1-4)GlcNAc(b1-2)Man(a1-6)]Man(b1-4)GlcNAc(b1-4)GlcNAc
# In short: as §1
# [4] = target: Fuc(a1-2)Gal(b1-4)GlcNAc6S
# In short: as §1
# [5] = target: Fuc(a1-2)Gal(b1-4)[Fuc(a1-3)]GlcNAc(b1-3)GalNAc
# In short: as §1
# [6] = target: Fuc(a1-2)Gal6S(b1-4)Glc6S
# In short: as §1
# [7] = target: Fuc(a1-2)[Gal(a1-3)]Gal(b1-4)[Fuc(a1-3)]Glc
# In short: as §1
# [8] = target: Fuc(a1-2)[GalNAc(a1-3)]Gal(b1-3)GalNAc(a1-3)[Fuc(a1-2)]Gal(b1-4)GlcNAc
# In short: as §1
# [9] = target: Fuc(a1-2)[GalNAc(a1-3)]Gal(b1-3)GlcNAc(b1-3)GalNAc
# In short: as §1
# [10] = target: Fuc(a1-2)[GalNAc(a1-3)]Gal(b1-4)GlcNAc(b1-3)[Fuc(a1-2)[GalNAc(a1-3)]Gal(b1-4)GlcNAc(b1-6)]GalNAc
# In short: as §1
# [11] = target: Fuc(a1-3)[Gal(b1-4)]GlcNAc(b1-6)GalNAc
# In short: as §1
# [12] = target: Fuc(a1-3)[Gal(b1-4)]GlcNAc(b1-6)[Gal(b1-3)GlcNAc(b1-3)]Gal(b1-4)Glc
# In short: as §1
# Gal(a1-2)Gal = target: Gal(a1-2)Gal
# In short: as §1
# [13] = target: Gal(a1-3)Gal(b1-4)GlcNAc(b1-2)Man(a1-3)[Gal(a1-3)Gal(b1-4)GlcNAc(b1-2)Man(a1-6)]Man(b1-4)GlcNAc(b1-4)GlcNAc
# In short: as §1
# Gal(a1-3)GalNAc = target: Gal(a1-3)GalNAc
# In short: as §1
# [14] = target: Gal(a1-4)Gal(b1-4)GlcNAc(b1-2)Man(a1-3)[Gal(a1-4)Gal(b1-4)GlcNAc(b1-2)Man(a1-6)]Man(b1-4)GlcNAc(b1-4)GlcNAc
# In short: as §1
# Gal(b1-3)Gal = target: Gal(b1-3)Gal
# In short: as §1
# Gal(b1-3)Gal(b1-4)GlcNAc = target: Gal(b1-3)Gal(b1-4)GlcNAc
# In short: as §1
# [15] = target: Gal(b1-3)GalNAc(a1-3)[Fuc(a1-2)]Gal(b1-4)Glc
# In short: as §1
# [16] = target: Gal(b1-3)GlcNAc(a1-3)Gal(b1-4)GlcNAc
# In short: as §1
# Gal(b1-3)GlcNAc(b1-2)Man = target: Gal(b1-3)GlcNAc(b1-2)Man
# In short: as §1
# [17] = target: Gal(b1-3)GlcNAc(b1-2)Man(a1-3)[Gal(b1-3)GlcNAc(b1-2)Man(a1-6)]Man(b1-4)GlcNAc(b1-4)[Fuc(a1-6)]GlcNAc
# In short: as §1
# [18] = target: Gal(b1-3)GlcNAc(b1-2)Man(a1-3)[GlcNAc(b1-4)][Gal(b1-3)GlcNAc(b1-2)Man(a1-6)]Man(b1-4)GlcNAc(b1-4)GlcNAc
# In short: as §1
# [19] = target: Gal(b1-3)GlcNAc(b1-3)Gal(b1-4)GlcNAc(b1-6)[Gal(b1-3)GlcNAc(b1-3)]Gal(b1-4)Glc
# In short: as §1
# [20] = target: Gal(b1-3)GlcNAc(b1-6)Gal(b1-4)GlcNAc
# In short: as §1
# [21] = target: Gal(b1-3)GlcNAc(b1-6)GalNAc
# In short: as §1
# Gal(b1-3)GlcNAc6S = target: Gal(b1-3)GlcNAc6S
# In short: as §1
binder,measurement,setting,value
B1,glycan array binding signal (z-score),[1],-0.261
same,glycan array binding signal (z-score),[2],-0.098
same,glycan array binding signal (z-score),[3],-0.023
same,glycan array binding signal (z-score),[4],-0.027
same,glycan array binding signal (z-score),[5],-0.103
same,glycan array binding signal (z-score),[6],-0.325
same,glycan array binding signal (z-score),[7],-0.203
same,glycan array binding signal (z-score),[8],-0.281
same,glycan array binding signal (z-score),[9],0.018
same,glycan array binding signal (z-score),[10],-0.156
same,glycan array binding signal (z-score),[11],-0.289
same,glycan array binding signal (z-score),[12],-0.025
same,glycan array binding signal (z-score),Gal(a1-2)Gal,-0.233
same,glycan array binding signal (z-score),[13],-0.232
same,glycan array binding signal (z-score),Gal(a1-3)GalNAc,-0.151
same,glycan array binding signal (z-score),[14],0.054
same,glycan array binding signal (z-score),Gal(b1-3)Gal,11.6
same,glycan array binding signal (z-score),Gal(b1-3)Gal(b1-4)GlcNAc,10.2
same,glycan array binding signal (z-score),[15],0.088
same,glycan array binding signal (z-score),[16],-0.17
same,glycan array binding signal (z-score),Gal(b1-3)GlcNAc(b1-2)Man,3.19
same,glycan array binding signal (z-score),[17],2.29
same,glycan array binding signal (z-score),[18],2.24
same,glycan array binding signal (z-score),[19],2.26
same,glycan array binding signal (z-score),[20],2.32
same,glycan array binding signal (z-score),[21],-0.142
same,glycan array binding signal (z-score),Gal(b1-3)GlcNAc6S,7.1
